For 14 compounds, Kd results are on record in PMC5540273 (PLoS ONE, 2017).

pKd: −log10 of the molar value.
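Further: kd values determined as follow-up on hits from a single-replicate KINOMEscan panel screen.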

The first test concerns T1, MEK5.
T1 construct: gene MAP2K5
Consider `Nc1nccc2scc(-c3ccc4c(c3)CCN4C(=O)Cc3ccccc3)c12` [GSK2576924], for which the negative logarithm of the Kd (pKd) is 6.28.

`Nc1n[nH]c2ncc(-c3ccccc3)cc12` [SB-517081] had a pKd of 6.18.

As for `COc1cc2ncn(-c3cc(OCc4ccncc4Br)c(C(N)=O)s3)c2cc1OC` [GW854278], the pKd is 7.11.

As for `COc1cc2nccc(Nc3cccc(Oc4ccccc4)c3)c2cc1OC.Cl` [GW284543], the negative logarithm of the Kd (pKd) was 7.96.

Take `Cc1ccc(Oc2ccc(Nc3ncnc4cc[nH]c34)cc2C)cn1`: the pKd is 8.05.

The compound `COc1cc2ncn(-c3cc(OCc4ccc(S(C)(=O)=O)cc4)c(C(N)=O)s3)c2cc1OC` [GW869979] had a negative-log Kd (pKd) of 6.33.

As to `COc1cc(Nc2nccc(N3CCC(NC(=O)C4COc5ccccc5O4)C3)n2)cc(OC)c1OC` (centres unmarked) [GSK1379761], the negative logarithm of the Kd (pKd) is 6.74.

`COc1cccc(-n2cnc3c(N)ncnc32)c1` [SKF-97416] gave a pKd of 5.89.

Regarding `COc1cc2ncn(-c3cc(OCc4ccncc4)c(C(N)=O)s3)c2cc1OC` [GSK336313], the pKd is 6.17.

With `COc1cc2nccc(Nc3ccc(OCc4ccc(NC(C)=O)cc4)cc3)c2cc1OC.Cl` [GW440135], the pKd is 7.28.

Regarding `COc1cc2ncn(-c3cc(OCCCc4ccccc4)c(C(N)=O)s3)c2cc1OC` [GSK205189], the negative logarithm of the Kd (pKd) was 6.55.

A further test has as its system MYLK2.
`O=C(Nc1n[nH]c2nc(-c3ccccc3)c(Cl)cc12)C1CC1` [SB-734909] gave a negative logarithm of the Kd (pKd) of 6.82.

`O=C(Nc1n[nH]c2cc(-c3ccccc3F)ccc12)C1CC1` [SB-733371] showed a pKd of 6.96.

For `O=C(Nc1n[nH]c2nc(-c3ccccc3)c(Br)cc12)C1CC1` [SB-708998], the pKd is 7.22.
